Source: PubChem BioAssay (Tox21)
Results filed as inconclusive are left out. A call without a number means that no potency is given here. Activity calls are given as the source filed them. Calls come from the whole dose curve; as a rule, active = well fitted cell-killing curve with a large enough effect in the repeat runs; inconclusive = weak or mixed curves, or effect the other way; inactive = no such curve, though single readings can be large or run the other way.

test: qHTS assay to identify small molecule antagonists of the thyroid receptor (TR) signaling pathway - cell viability counter screen (AID 743064); details: GH3.TRE-Luc viability, CellTiter-Fluor, 24 h; series mostly up to 70.3 µM; note: nearly all actives have a fitted effect of over 50% in size
Excerpt: National Center for Advancing Translational Sciences [NCATS]
NIH Chemical Genomics Center [NCGC]
U.S. Environmental Protection Agency [EPA]
National Institutes of Environmental Health Sciences [NIEHS]
National Toxicology Program [NTP]
U.S. Food and Drug Administration [FDA]
Thyroid receptor (TR), a nuclear hormone receptor, plays an important role in development, proliferation, differentiation, metabolism, brain function, and cardiovascular system. […] To profile the Tox21 10K compound library in TR signaling, a cell-based GH3-TRE-Luc assay (GH3.TRE-Luc cell line, developed by the laboratory of Dr. Albertinka J. Murk, Wageningen University) was used to measure the inhibition of TR. GH3 (rat pituitary tumor) cells stably expressing a TR activity sensor consisting of two TR response elements and a luciferase reporter gene. The cytotoxicity of the Tox21 compound library against the GH3.TRE-Luc cell line was tested in parallel by measuring the cell viability using CellTiter-Fluor assay (Promega, Madison, WI) in the same wells.
Tox21 Assay Protocol Summary:
GH3.TRE-Luc cells were dispensed at 1500 cells/4 uL/well into 1536-well white solid bottom plates using a Multidrop Combi dispenser (Thermo Fisher Scientific Inc., Waltham, MA). After the assay plates were incubated at 37 C for 4 hours, 23 nL of library compound or DMSO controls was transferred to the assay plates by a pintool station (Kalypsys, San Diego, CA), followed by addition of 1 ul of T3 (1 nM, final concentration in the wells) to stimulate TR transactivation. The assay plates were incubated at 37 C for 23.5 h, and then 1 uL of CellTiter-Fluor reagent (Promega, Madision, WI) of measuring cytotoxicity was added to each well using a Bioraptr Flying Reagent Dispenser (FRD) workstation (Beckman Coulter, Indianapolis, IN, USA). The plates were incubated at 37C and 5% CO2 for additional 30 min, and fluorescence intensity was measured by a ViewLux plate reader (PerkinElmer, Shelton, CT).
Potency is the fitted concentration of half-maximal effect.

SMILES | Potency
CO/N=C(/C(=O)N[C@@H]1C(=O)N2C(C(=O)OCOC(=O)C(C)(C)C)=C(C)CS[C@H]12)c1csc(N)n1 | inactive
COC(C)(C)CCCC(C)CC=O (stereo not given) | inactive
COC(=O)c1cc(C(=O)OC)cc(S(=O)(=O)O)c1 | inactive
COc1cc(C(=O)N2CCCCCCC2)cc(OC)c1OC | inactive
NCCc1cnc[nH]1 | inactive
CCCCCCCCS(=O)(=O)Cl | inactive
CC(C)(C)c1nnc(NS(=O)(=O)c2ccccc2)s1 | inactive
CC(C(=O)O)c1ccc(CC2CCCC2=O)cc1 (stereo not given) | inactive
N[C@H]1CN(c2c(F)cc3c(=O)c(C(=O)O)cn(C4C[C@H]4F)c3c2Cl)CC12CC2 (stereo not given in full) | inactive
CC(C)NC(=O)NC(C)C | inactive
CCOc1ccc(C(=O)OCCN(CC)CC)cc1 | inactive
CCCN(CCC)CCc1cccc2c1CC(=O)N2 | inactive
CC/C=C\CC/C=C/C(OCC)OCC | inactive
NCCCNCCSP(=O)(O)O | inactive
NC(=O)c1ccc(N)cc1 | inactive
O=C1CCCCCCCCCCCN1 | inactive
c1ccc([C@H]2CN3CCSC3=N2)cc1 | inactive
CCN1CCC[C@H]1CNC(=O)c1c(O)c(Cl)cc(Cl)c1OC | inactive
CCCCCCCCCCCCN(CCCCCCCCCCCC)CCCCCCCCCCCC | inactive
COC(=O)CCSCCC(=O)OC | inactive

SMILES | Potency
CN(C)CCCNCCCN(C)C | inactive
O=C(O)Cc1ccc(CCNS(=O)(=O)c2ccc(Cl)cc2)cc1 | inactive
CCc1nccnc1CC | inactive
CCOC(=O)C(=O)OCC | inactive
COC(=O)NN | inactive
N[C@H](C(=O)O)c1ccc(O)cc1 | inactive
CC(C)CCCC(C)N (stereo not given) | inactive
COC(=O)C1=C(C)NC(C)=C(C(=O)OC)C1c1ccccc1[N+](=O)[O-] | 48.6 µM (active)
CC(C)NCC(O)c1ccc(NS(C)(=O)=O)cc1 (stereo not given) | inactive
c1ccc(CC2=NCCN2)cc1 | inactive
Cc1[nH]c(=O)c(C#N)cc1-c1ccc2nccn2c1 | inactive
CCOC(=O)[C@H](CCc1ccccc1)N[C@@H](C)C(=O)N1[C@H](C(=O)O)C[C@@H]2CCC[C@@H]21 | inactive
C1OCOCO1 | inactive
O=C1OC(=O)C2CCCCC12 (stereo not given) | inactive
CCCCC(CC)COC(=O)c1ccccc1O (stereo not given) | inactive
CCCCCCCCCCCCCCCCC | inactive
C=C(C)C(=O)OCCCCCCCC(C)C | inactive
CC(=O)CC(C)C | inactive
O=c1[nH]c(=O)n([C@H]2C[C@H](O)[C@@H](CO)O2)cc1I | inactive
NC(CSCC(=O)O)C(=O)O (stereo not given) | inactive
